Results as given in the supplement of paper PMC10849652.
About 7,900 targets were measured; listed, in parts, are those with a hit and a random draw of the rest. About 0.6% of all pairs of compound and target were hits. A number with no mark means an inactive call.

Assays:
Test in all cases: log2 fold change, soluble protein after heating vs DMSO (PISA); higher = thermal stabilisation; K562 cells, 10 uM, 30 min; active = over 0.2 and 3.5 SD of the protein, either way, in both replicates (recomputed)
erlotinib = compound: C#Cc1cccc(Nc2ncnc3cc(OCCOC)c(OCCOC)cc23)c1 [erlotinib]
Method in brief: (§1)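 Aliquots of K562 cells (2×10^6 cells/mL) treated with 10 μM compound for 30 min were heated for 3 min over 48°C-58°C. After pooling and extraction in PBS with 0.5% NP-40 at 4°C, soluble protein from a 21,000xg, 90 min spin was quantified by TMTpro 16plex LC-MS/MS with channel sums equalised. Thermal stability is expressed against control samples, from duplicates, as a log2 fold change.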

[1] = compound: C/C(=N\NC(=O)C1=CC(=CC=C1)S(=O)(=O)N2CCOCC2)/C3=C(C=CC(=C3)Cl)O
Method in brief: as §1

[2] = compound: C1=CC(=C(C=C1Cl)C2=NC3=NC=CN=C3C(=N2)NC4=CC=NC=C4)F
Method in brief: as §1

[3] = compound: C1=CC(=CC=C1C2=NC3=C(N2)C=C(C=C3)C(=O)N)OC4=CC=C(C=C4)Cl
Method in brief: as §1

[4] = compound: C1=CC2=C(C=CC(=C2)/C=C\3/C(=O)NC(=NCC4=CC=CS4)S3)N=C1
Method in brief: as §1

[5] = compound: C1=CC2=NC=CN=C2C=C1/C=C/3\C(=O)NC(=O)S3
Method in brief: as §1

[6] = compound: C1=CC=C(C=C1)C2=NC(=C(N2)C3=CC=NC=C3)C4=CC(=C(C=C4)Cl)O
Method in brief: as §1

[7] = compound: C1=CC=C2C(=C1)C3=NNC4=CC=CC(=C43)C2=O
Method in brief: as §1

[8] = compound: C1CCN(C1)C(=O)NC2=CC=CC(=C2)NC3=NC=C(C(=N3)NCCC4=CN=CN4)Br
Method in brief: as §1

[9] = compound: C1CN(CCC1(CC2=CC=C(C=C2)Cl)N)C3=NC=NC4=C3C=CN4
Method in brief: as §1

IRAK-1-4 Inhibitor I = compound: C1COCCN1CCN2C3=CC=CC=C3N=C2NC(=O)C4=CC(=CC=C4)[N+](=O)[O-] [IRAK-1-4 Inhibitor I]
Method in brief: as §1

ibrutinib = compound: C=CC(=O)N1CCC[C@@H](n2nc(-c3ccc(Oc4ccccc4)cc3)c3c(N)ncnc32)C1 [ibrutinib]
Method in brief: as §1

[10] = compound: CC(=O)c1cnc2ccc(-c3cc(Cl)c(O)c(Cl)c3)nc2c1N[C@H]1CC[C@H](CN(C)C)CC1
Method in brief: as §1

ralimetinib = compound: CC(C)(C)Cn1c(N)nc2ccc(-c3[nH]c(C(C)(C)C)nc3-c3ccc(F)cc3)nc21 [ralimetinib]
Method in brief: as §1

[11] = compound: CC(C)(O)CC(=O)NCCn1ccc2ncnc(Nc3ccc(Oc4cccc(C(F)(F)F)c4)c(Cl)c3)c21
Method in brief: as §1

[12] = compound: CC(C)C1=C2N=C(C=C(N2N=C1)NCC3=CC=CC=C3)NCCCCCCN
Method in brief: as §1

[13] = compound: CC(C)C[C@@H](C=O)NC(=O)[C@H](CC(C)C)NC(=O)[C@H](CC(C)C)NC(=O)OCc1ccccc1
Method in brief: as §1

pinometostat = compound: CC(C)N(C[C@H]1O[C@@H](n2cnc3c(N)ncnc32)[C@H](O)[C@@H]1O)[C@H]1C[C@@H](CCc2nc3cc(C(C)(C)C)ccc3[nH]2)C1 [pinometostat]
Method in brief: as §1

[14] = compound: CC1=C(C(CC(=O)N1)C2=CC=C(C=C2)C(F)(F)F)C(=O)NC3=C(C=C4C(=C3)C=NN4)F
Method in brief: as §1

[15] = compound: CC1=C(C2=C(C=C1)C(=O)C3=CC=CC=C3N2CCCN)C
Method in brief: as §1

UniProt Q9P031, sequence (Q9P031 whole entry, looked up): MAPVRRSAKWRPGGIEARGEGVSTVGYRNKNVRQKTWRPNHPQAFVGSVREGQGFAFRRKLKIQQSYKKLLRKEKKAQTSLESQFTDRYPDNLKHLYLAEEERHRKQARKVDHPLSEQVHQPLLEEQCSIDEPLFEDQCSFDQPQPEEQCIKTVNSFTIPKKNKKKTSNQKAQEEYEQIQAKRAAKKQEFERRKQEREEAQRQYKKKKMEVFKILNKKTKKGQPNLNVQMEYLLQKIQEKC
UniProt P06493, sequence (P06493 whole entry, looked up): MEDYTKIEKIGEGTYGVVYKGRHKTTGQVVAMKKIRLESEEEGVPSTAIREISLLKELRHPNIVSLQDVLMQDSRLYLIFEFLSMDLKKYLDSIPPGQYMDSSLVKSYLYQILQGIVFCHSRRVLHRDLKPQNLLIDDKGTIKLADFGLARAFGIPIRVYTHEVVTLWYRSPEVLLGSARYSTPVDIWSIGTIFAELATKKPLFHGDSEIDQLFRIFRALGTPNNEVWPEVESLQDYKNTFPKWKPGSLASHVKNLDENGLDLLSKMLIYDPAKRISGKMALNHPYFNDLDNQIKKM
UniProt Q00536, sequence (Q00536 whole entry, looked up): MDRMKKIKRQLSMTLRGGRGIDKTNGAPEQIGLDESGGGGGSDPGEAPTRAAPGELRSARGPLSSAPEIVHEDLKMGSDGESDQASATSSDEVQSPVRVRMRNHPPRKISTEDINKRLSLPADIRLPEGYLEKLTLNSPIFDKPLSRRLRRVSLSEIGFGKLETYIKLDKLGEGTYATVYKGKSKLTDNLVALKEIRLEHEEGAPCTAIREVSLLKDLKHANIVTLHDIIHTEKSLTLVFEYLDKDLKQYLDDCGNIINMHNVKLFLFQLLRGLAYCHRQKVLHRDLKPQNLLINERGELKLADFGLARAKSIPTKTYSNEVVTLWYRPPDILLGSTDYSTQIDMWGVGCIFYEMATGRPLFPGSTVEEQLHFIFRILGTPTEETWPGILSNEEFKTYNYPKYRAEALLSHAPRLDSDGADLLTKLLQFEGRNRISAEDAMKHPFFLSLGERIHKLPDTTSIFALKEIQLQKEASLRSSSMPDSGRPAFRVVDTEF
UniProt Q14839, sequence (Q14839 whole entry, looked up): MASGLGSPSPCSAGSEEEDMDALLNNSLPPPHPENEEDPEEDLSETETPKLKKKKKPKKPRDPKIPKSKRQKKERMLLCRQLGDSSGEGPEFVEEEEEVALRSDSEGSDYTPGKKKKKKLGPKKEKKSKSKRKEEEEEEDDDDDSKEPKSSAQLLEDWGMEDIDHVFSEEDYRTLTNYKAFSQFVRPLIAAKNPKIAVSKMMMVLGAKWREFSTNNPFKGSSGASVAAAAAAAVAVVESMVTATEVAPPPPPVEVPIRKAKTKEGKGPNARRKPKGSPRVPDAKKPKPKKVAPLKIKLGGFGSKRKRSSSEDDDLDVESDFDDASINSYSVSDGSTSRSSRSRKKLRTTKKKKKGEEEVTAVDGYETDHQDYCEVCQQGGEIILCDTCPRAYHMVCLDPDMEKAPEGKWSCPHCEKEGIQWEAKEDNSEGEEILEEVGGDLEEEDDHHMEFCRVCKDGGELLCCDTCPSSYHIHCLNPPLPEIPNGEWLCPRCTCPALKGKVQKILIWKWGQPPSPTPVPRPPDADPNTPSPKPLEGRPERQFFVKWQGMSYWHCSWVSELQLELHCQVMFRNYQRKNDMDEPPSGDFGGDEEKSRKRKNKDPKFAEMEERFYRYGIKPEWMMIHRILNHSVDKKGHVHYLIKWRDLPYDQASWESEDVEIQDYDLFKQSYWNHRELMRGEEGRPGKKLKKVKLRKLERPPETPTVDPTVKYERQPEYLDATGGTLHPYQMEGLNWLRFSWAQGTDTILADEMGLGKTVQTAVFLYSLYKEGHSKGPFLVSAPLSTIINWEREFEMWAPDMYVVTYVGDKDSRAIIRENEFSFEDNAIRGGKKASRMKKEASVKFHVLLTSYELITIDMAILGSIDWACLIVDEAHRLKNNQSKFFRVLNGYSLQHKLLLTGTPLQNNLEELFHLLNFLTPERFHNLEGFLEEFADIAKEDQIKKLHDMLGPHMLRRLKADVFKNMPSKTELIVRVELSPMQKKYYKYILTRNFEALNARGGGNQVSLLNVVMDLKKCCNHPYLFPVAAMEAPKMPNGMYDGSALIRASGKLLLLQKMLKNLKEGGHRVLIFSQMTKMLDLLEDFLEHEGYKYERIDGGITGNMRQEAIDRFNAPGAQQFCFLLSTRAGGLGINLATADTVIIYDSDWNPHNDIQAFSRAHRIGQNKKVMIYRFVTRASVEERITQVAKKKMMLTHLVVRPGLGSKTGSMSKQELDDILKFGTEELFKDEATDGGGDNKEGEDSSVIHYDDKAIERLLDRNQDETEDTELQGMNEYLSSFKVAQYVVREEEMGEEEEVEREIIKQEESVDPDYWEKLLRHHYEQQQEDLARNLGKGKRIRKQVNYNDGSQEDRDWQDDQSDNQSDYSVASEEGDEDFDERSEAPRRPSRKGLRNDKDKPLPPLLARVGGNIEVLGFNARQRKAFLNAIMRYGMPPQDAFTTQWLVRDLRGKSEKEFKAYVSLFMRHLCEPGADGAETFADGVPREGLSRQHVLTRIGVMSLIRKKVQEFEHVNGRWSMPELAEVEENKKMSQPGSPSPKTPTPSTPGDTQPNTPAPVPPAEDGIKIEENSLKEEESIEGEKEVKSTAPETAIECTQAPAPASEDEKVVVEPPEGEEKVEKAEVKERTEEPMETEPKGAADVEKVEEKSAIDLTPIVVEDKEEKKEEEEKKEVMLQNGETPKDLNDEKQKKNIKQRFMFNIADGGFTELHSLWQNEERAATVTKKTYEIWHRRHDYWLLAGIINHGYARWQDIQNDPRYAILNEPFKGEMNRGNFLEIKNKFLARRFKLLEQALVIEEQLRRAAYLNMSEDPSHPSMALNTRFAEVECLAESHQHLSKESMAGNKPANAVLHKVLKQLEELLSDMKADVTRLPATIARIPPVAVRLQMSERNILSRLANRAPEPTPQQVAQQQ
UniProt P05937, sequence (P05937 whole entry, looked up): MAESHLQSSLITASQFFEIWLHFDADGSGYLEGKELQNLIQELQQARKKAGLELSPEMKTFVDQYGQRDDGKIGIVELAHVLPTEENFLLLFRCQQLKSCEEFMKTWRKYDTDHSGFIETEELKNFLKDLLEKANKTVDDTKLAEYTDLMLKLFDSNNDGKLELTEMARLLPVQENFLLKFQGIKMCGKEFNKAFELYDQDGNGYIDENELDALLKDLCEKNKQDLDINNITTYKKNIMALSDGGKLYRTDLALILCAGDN
UniProt Q99653, sequence (Q99653 whole entry, looked up): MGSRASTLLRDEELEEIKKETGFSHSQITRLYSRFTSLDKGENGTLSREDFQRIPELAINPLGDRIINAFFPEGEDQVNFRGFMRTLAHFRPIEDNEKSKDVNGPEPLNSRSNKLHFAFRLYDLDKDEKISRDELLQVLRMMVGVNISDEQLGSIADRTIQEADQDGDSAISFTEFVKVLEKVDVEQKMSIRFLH
UniProt Q8NHZ8, sequence (Q8NHZ8 whole entry, looked up): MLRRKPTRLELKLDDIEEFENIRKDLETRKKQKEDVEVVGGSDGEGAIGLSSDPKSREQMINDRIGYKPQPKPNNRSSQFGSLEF
UniProt Q96LT7, sequence (Q96LT7 whole entry, looked up): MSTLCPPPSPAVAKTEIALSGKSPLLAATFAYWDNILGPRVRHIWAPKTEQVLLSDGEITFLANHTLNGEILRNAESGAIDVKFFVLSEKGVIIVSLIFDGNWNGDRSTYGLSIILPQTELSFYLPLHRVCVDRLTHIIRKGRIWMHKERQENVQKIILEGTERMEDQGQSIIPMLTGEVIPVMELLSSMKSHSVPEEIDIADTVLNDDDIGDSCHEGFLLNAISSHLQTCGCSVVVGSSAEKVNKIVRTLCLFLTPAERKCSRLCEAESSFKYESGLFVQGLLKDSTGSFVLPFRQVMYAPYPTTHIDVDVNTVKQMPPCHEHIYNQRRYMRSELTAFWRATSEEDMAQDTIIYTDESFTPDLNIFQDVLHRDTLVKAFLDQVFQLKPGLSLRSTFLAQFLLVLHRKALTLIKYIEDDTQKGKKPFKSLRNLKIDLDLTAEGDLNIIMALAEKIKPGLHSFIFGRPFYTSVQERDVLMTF

Target	log2 fold change (erlotinib)	log2 fold change [1]	log2 fold change [2]	log2 fold change [3]	log2 fold change [4]	log2 fold change [5]	log2 fold change [6]	log2 fold change [7]	log2 fold change [8]	log2 fold change [9]	log2 fold change (IRAK-1-4 Inhibitor I)	log2 fold change (ibrutinib)	log2 fold change [10]	log2 fold change (ralimetinib)	log2 fold change [11]	log2 fold change [12]	log2 fold change [13]	log2 fold change (pinometostat)	log2 fold change [14]	log2 fold change [15]
CALB1 (UniProt P05937)	-0.011	-0.001	0.067	0.032	-0.033	0.055	-0.01	0.027	0.019	-0.026	0.016	-0.033	0.017	-0.078	-0.052	-0.245 (active)	-0.017	-0.043	0.055	-0.148
CDK1 (UniProt P06493)	0.045	0.06	0.021	0.003	-0.054	0.018	0.003	-0.003	0.007	-0.009	0	-0.046	-0.401 (active)	-0.031	-0.051	-0.02	0.051	0	0.012	-0.021
CHD4 isoform 2 (UniProt Q14839)	0.042	0.103	-0.011	-0.007	0.029	0.034	0.044	-0.08	-0.047	-0.1	-0.198	-0.106	-0.215	0.112	-0.067	-0.313 (active)	0.045	0.07	0.013	-0.057
CDK16 isoform 2 (UniProt Q00536)	-0.072	-0.025	-0.023	-0.07	0.043	-0.016	-0.024	0.121	0.139	-0.029	-0.029	-0.018	0.843 (active)	0.05	-0.031	0.069	0.059	0.016	-0.03	0.025
CDC26 (UniProt Q8NHZ8)	-0.096	0.16	-0.046	0.034	-0.542 (active)	0.025	0.355	0.037	-0.137	-0.022	-0.014	-0.003	0.099	0.188	0.007	-0.01	-0.04	-0.128	0.005	0.049
C9orf72 (UniProt Q96LT7)	0.095	0.021	0.02	-0.012	-0.068	-0.068	-0.086	-0.057	-0.205	0.211	0.016	0.022	-0.001	0.035	-0.051	0.029	-0.019	0.135	-0.095	0.048
CHP1 (UniProt Q99653)	-0.022	0.024	0.097	0.012	-0.056	0.008	0.287 (active)	0.006	-0.07	0.091	0.091	-0.024	0.001	0.145	-0.017	0.017	-0.061	-0.02	-0.017	-0.047
CCDC59 (UniProt Q9P031)	-0.118	-0.127	-0.192	0.071	-0.136	-0.014	-0.091	0.069	0.054	-0.027	-0.083	-0.051	0.224	0.28	-0.073	0.093	0.197	0.233	0.036	-0.468
